This is an account of results in PMC5700166.

The target in experiment [1] is T1, GST-Nv-NF-kB (Ser allele) (Nematostella vectensis, UniProt A7UNT2 2-411).
T1 sequence: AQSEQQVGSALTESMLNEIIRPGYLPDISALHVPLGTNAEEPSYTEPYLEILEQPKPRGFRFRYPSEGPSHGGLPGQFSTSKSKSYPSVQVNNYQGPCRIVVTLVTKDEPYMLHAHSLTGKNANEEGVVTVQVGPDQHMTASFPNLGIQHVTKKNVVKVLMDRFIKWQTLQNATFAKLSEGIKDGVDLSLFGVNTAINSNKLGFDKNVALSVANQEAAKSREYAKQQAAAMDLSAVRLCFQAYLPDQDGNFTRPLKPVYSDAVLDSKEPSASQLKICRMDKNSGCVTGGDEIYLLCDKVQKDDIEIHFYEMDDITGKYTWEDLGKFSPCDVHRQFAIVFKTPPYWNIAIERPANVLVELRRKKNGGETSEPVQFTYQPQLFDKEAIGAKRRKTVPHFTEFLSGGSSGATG
Description: protein-binding microarray (PBM); PBM: ~300 nM protein, 6 mM HEPES pH 7.8, 80 mM KCl, 0.5 mM EDTA, 0.5 mM EGTA, 6% glycerol, 35 ng/ul poly-dIdC, 1% milk, 1 h, room temperature; Ap Aiptasia and Nv Nematostella (sea anemones) / Co Capsaspora / Aq Amphimedon (sponge) / Dm Drosophila / Hu human; RHD is the Rel homology domain; high values mean tight binding. The note with it: dsDNA, one strand shown.

Experiment [2] concerns the target GST-Hu-p50 (Homo sapiens, UniProt P19838 7-356). Described as above. The note with it: dsDNA, one strand shown.

GST-Hu-p50, sequence (P19838 7-356): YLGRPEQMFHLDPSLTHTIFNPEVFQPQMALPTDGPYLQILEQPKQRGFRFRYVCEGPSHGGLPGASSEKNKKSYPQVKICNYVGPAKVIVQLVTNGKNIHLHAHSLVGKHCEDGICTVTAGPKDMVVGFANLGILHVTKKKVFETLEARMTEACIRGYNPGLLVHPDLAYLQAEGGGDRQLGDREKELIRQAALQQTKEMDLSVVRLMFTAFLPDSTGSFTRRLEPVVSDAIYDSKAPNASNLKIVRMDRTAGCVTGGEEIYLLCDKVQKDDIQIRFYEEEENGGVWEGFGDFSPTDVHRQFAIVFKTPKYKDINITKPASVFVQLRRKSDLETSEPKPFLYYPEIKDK

“CCGATTAACATCAGGGCCCCCCCTGATGTTAATCGGGTCTTGATTCGCTTGACGCTGCTG”: the binding signal in experiment [1] was 3.34 z-score; in experiment [2], 4.39 z-score.

In experiment [2], “CCGATTAACATCAGGAATCCCACTGATGTTAATCGGGTCTTGATTCGCTTGACGCTGCTG” yielded a binding signal of 1.55 z-score.

With “CCGATTAACATCAGGAAGGCCCCTGATGTTAATCGGGTCTTGATTCGCTTGACGCTGCTG”, in experiment [2], the binding signal is 2.59 z-score.

As to “CCGATTAACATCAAATTCCCAGTTGATGTTAATCGGGTCTTGATTCGCTTGACGCTGCTG”, the binding signal in experiment [1] stood at 3.92 z-score; in experiment [2], 2.85 z-score.

In experiment [2], “CCGATTAACATCAAATTCCCACGTGATGTTAATCGGGTCTTGATTCGCTTGACGCTGCTG” registered a binding signal of 2.98 z-score.

For “CCGATTAACATCACCTATTCCCCTGATGTTAATCGGGTCTTGATTCGCTTGACGCTGCTG”, the binding signal in experiment [2] turned out to be 5.12 z-score.

In the case of “CCGATTAACATCAGGTAATCACCTGATGTTAATCGGGTCTTGATTCGCTTGACGCTGCTG”, the binding signal was found to be 2.78 z-score in experiment [1] and 2.85 z-score in experiment [2].

In turn, “CCGATTAACATCAAAAATTTCCGTGATGTTAATCGGGTCTTGATTCGCTTGACGCTGCTG” yielded a binding signal in experiment [2] of 1.34 z-score.

“CCGATTAACATCACGGGTTTTTCTGATGTTAATCGGGTCTTGATTCGCTTGACGCTGCTG”: the results for the binding signal in experiment [1] and in experiment [2] were 3.59 z-score and 3.63 z-score, respectively.

In turn, “CCGATTAACATCAGGCGTTTCCCTGATGTTAATCGGGTCTTGATTCGCTTGACGCTGCTG” yielded a binding signal in experiment [2] of 1.83 z-score.

In experiment [2], “CCGATTAACATCAATTTAGACGGTGATGTTAATCGGGTCTTGATTCGCTTGACGCTGCTG” had a binding signal of 1.58 z-score.

Turning to “CCGATTAACATCAGGCTTCCCCCTGATGTTAATCGGGTCTTGATTCGCTTGACGCTGCTG”, the binding signal came out at 6.08 z-score in experiment [1] and 5.25 z-score in experiment [2].

“CCGATTAACATCAAAAATTTCCTTGATGTTAATCGGGTCTTGATTCGCTTGACGCTGCTG” displayed a binding signal in experiment [2] of 1.32 z-score.

Consider “CCGATTAACATCACGGTATTTCCTGATGTTAATCGGGTCTTGATTCGCTTGACGCTGCTG”, for which the results for the binding signal in experiment [1] and in experiment [2] were 1.75 z-score and 1.48 z-score, respectively.

As for “CCGATTAACATCAACTCGGGAAATGATGTTAATCGGGTCTTGATTCGCTTGACGCTGCTG”, the results for the binding signal in experiment [1] and in experiment [2] were 2.66 z-score and 1.46 z-score, respectively.

On to “CCGATTAACATCAAGGTAATCCCTGATGTTAATCGGGTCTTGATTCGCTTGACGCTGCTG”, for which the binding signal stood at 2.34 z-score in experiment [1] and 1.4 z-score in experiment [2].

“CCGATTAACATCATTATGGGAAATGATGTTAATCGGGTCTTGATTCGCTTGACGCTGCTG”: the binding signal came out at 2.21 z-score in experiment [1] and 2.18 z-score in experiment [2].

For the sequence “CCGATTAACATCAGGTAATTACCTGATGTTAATCGGGTCTTGATTCGCTTGACGCTGCTG”, the binding signal in experiment [2] amounted to 3.47 z-score.

Take “CCGATTAACATCAGGGGAGAAAATGATGTTAATCGGGTCTTGATTCGCTTGACGCTGCTG”: the binding signal is 5.87 z-score in experiment [1] and 4.88 z-score in experiment [2].

On to “CCGATTAACATCAAACCCCCCCGTGATGTTAATCGGGTCTTGATTCGCTTGACGCTGCTG”, for which the results for the binding signal in experiment [1] and in experiment [2] were 4.7 z-score and 5.27 z-score, respectively.

Turning to “CCGATTAACATCAACGTATTCCCTGATGTTAATCGGGTCTTGATTCGCTTGACGCTGCTG”, the binding signal was 3.53 z-score in experiment [1] and 1.19 z-score in experiment [2].

“CCGATTAACATCAAGGAAATTCCTGATGTTAATCGGGTCTTGATTCGCTTGACGCTGCTG” had a binding signal in experiment [2] of 1.33 z-score.

For the sequence “CCGATTAACATCAAAAATCCCATTGATGTTAATCGGGTCTTGATTCGCTTGACGCTGCTG”, the binding signal in experiment [1] came to 1.88 z-score; in experiment [2], 3.48 z-score.

Consider “CCGATTAACATCAAAGTTTTCCCTGATGTTAATCGGGTCTTGATTCGCTTGACGCTGCTG”, for which, in experiment [2], the binding signal came out at 4.49 z-score.

Regarding “CCGATTAACATCACAAACTTCCCTGATGTTAATCGGGTCTTGATTCGCTTGACGCTGCTG”, the binding signal in experiment [1] was 4.44 z-score; in experiment [2], 2.88 z-score.

As for “CCGATTAACATCAGGGAACTTTATGATGTTAATCGGGTCTTGATTCGCTTGACGCTGCTG”, the binding signal in experiment [1] came to 3.6 z-score; in experiment [2] it was 3.66 z-score.

Regarding “CCGATTAACATCAATTGGGAAATTGATGTTAATCGGGTCTTGATTCGCTTGACGCTGCTG”, the binding signal in experiment [2] worked out at 2.69 z-score.

Consider “CCGATTAACATCACTCTTTCCCCTGATGTTAATCGGGTCTTGATTCGCTTGACGCTGCTG”, for which, in experiment [2], the binding signal came to 4.08 z-score.

“CCGATTAACATCAGGCAACCCCATGATGTTAATCGGGTCTTGATTCGCTTGACGCTGCTG” returned a binding signal in experiment [2] of 1.09 z-score.

For the sequence “CCGATTAACATCAGATATTTCCCTGATGTTAATCGGGTCTTGATTCGCTTGACGCTGCTG”, the binding signal was 5.36 z-score in experiment [1] and 3.91 z-score in experiment [2].

On to “CCGATTAACATCAGGGAGTCCCATGATGTTAATCGGGTCTTGATTCGCTTGACGCTGCTG”, for which the binding signal in experiment [1] amounted to 2.92 z-score; in experiment [2], 3.1 z-score.

Take “CCGATTAACATCACAAATGGGAATGATGTTAATCGGGTCTTGATTCGCTTGACGCTGCTG”: the values for the binding signal in experiment [1] and in experiment [2] were 1.63 z-score and 1.06 z-score, respectively.

Turning to “CCGATTAACATCAGAACTTTCCCTGATGTTAATCGGGTCTTGATTCGCTTGACGCTGCTG”, the figures for the binding signal in experiment [1] and in experiment [2] were 5.58 z-score and 4.94 z-score, respectively.
